Eleven molecules from PubChem BioAssay can be followed below.

For assay [1], the system named is Human papillomavirus type 1a protein E7 (residues 44-93). In words: HPV1a E7 fragment binders on microarrays, primary screen, biochemical, small-molecule microarray, residues 44-93, 635 nm fluorescence (AID 1108).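 Note: E7 fragment applied at 1 µg/mL in TBST for 1 h at 4 C; score combines spot fluorescence with its signal to noise ratio.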 The following applies: small-molecule microarray binding, fluorescence 635 nm; higher = more signal.
The nature of assay [2]: modulators of HCV replicon luciferase signal, primary screen, HCV replication inhibitor project, Huh7 cells, luciferase reporter (AID 1109).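 Note: huh7 hepatoma cells harbouring a luciferase neomycin HCV replicon reporter; luciferase luminescence as measure of HCV replicon replication; test concentration not given here.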 The note with it: 48 h, higher = more signal.
For assay [3], the target named is Left-right determination factor 2 (Homo sapiens) (UniProt O00292). In words: LEFTY2 binders on small-molecule microarrays, primary screen, biochemical, small-molecule microarray, 635 nm fluorescence scan (AID 1110). The note with it: LEFTY2 binding, higher = more signal.
Chain of Left-right determination factor 2 (Homo sapiens) (O00292 whole entry, looked up): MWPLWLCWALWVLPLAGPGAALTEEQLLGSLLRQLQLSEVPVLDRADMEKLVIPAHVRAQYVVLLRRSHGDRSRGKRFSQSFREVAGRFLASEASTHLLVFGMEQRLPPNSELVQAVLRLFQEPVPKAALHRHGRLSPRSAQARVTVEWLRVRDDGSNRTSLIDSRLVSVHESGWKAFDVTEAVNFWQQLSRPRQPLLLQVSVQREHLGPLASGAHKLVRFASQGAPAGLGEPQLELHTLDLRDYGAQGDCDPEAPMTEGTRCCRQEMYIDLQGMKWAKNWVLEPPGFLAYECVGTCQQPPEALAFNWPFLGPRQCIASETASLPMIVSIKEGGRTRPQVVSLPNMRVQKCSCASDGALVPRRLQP
For assay [4], the target named is Calmodulin-1 (Homo sapiens) (UniProt P0DP23). In words: CALM1 binders on microarrays, EGTA buffer, profiling panel, biochemical, small-molecule microarray, Cy5-labelled CALM1 (AID 1111).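 Note: labelled calmodulin applied in Tris saline Tween buffer holding calcium plus EGTA and DTT.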 The note with it: Cy5-CALM1 binding fluorescence, higher = more signal.
Assay [5] has the same target. In words: calcium-bound CALM1 binders on microarrays, profiling panel, artefact control for SMM control-protein annotation, biochemical, small-molecule microarray, Cy5-labelled CALM1, plus calcium (AID 1112).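 Note: score merges spot fluorescence with signal to noise from triplicate slides.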 The following applies: Cy5-CALM1 binding fluorescence, higher = more signal.
Assay [6] is described as follows: small-molecule microarray binders of probe aWnt5a, primary screen, biochemical, biotinylated probe, 635/667 nm fluorescence (AID 1113).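 Note: score merges 667 nm fluorescence intensity with signal-to-noise per printed feature.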 The following applies: higher = more signal.
Assay [7] can be described thus: small-molecule microarray binders of probe aShh, primary screen, biochemical, biotinylated probe, 635/667 nm fluorescence (AID 1114).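 Note: probe is biotin-labelled aShh protein from a stem cell growth factor screen; measures binding of labelled protein to compounds printed on the slide; score merges feature fluorescence at 667 nm with signal-to-noise.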 The note with it: higher = more signal.
Assay [8] can be described thus: small-molecule microarray binders of probe aNog, primary screen, biochemical, biotinylated probe, 635/667 nm fluorescence (AID 1115).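 Note: probe is biotinylated aNog protein used at 0.15 µg/mL for 1 h at 4 C; z-score combines 667 nm fluorescence of each spot with its signal to noise.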 The note with it: higher = more signal.
Assay [9] addresses Torsin-1A-interacting protein 1 (Homo sapiens) (UniProt Q5JTV8). In words: LAP1 binders from COS7 cell lysate, primary screen, small-molecule microarray, 635/667 nm fluorescence (AID 1116). The note with it: COS7-hLAP1 lysate binding, 635 nm fluorescence, higher = more signal.
Assay [10] concerns the target Alpha-bungarotoxin (Bungarus multicinctus) (UniProt P60615). The experiment in a line: alpha-bungarotoxin binders on microarray, profiling panel, artefact control for SMM control protein annotation, biochemical, small-molecule microarray, Alexa647 label, 635/667 nm fluorescence (AID 1117). The note with it: alpha-BTX-A647 binding fluorescence, higher = more signal.

SMILES strings stand for the structures.

Chain of Torsin-1A-interacting protein 1 (Homo sapiens) (Q5JTV8 whole entry, looked up): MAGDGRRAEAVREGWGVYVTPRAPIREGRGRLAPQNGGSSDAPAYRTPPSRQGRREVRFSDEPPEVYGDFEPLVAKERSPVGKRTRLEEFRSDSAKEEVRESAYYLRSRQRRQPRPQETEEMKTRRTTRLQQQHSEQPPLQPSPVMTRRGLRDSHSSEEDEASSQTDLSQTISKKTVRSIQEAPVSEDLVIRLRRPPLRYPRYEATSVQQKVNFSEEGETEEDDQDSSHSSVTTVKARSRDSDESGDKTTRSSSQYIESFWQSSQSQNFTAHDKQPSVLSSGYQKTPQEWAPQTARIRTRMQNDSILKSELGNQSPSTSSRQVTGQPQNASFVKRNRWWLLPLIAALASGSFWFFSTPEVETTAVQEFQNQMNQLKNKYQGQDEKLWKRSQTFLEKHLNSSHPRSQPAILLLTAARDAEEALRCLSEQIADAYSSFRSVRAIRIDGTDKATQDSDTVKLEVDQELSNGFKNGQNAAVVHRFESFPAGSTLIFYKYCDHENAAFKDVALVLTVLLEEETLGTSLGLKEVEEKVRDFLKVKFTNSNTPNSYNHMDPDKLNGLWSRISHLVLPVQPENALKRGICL
Chain of Alpha-bungarotoxin (Bungarus multicinctus) (P60615 whole entry, looked up): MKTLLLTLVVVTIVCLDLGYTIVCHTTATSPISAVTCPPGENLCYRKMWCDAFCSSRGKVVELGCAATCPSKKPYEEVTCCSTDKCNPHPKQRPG

Regarding `CC(C)C(=C=CC[C@@H](O)c1ccc(OCCO)cc1)C[C@@H](O)c1ccccn1`, the composite z-score in [1] is 0.323; in assay [3], 1.21; in assay [4], -0.315; in assay [5], -0.113; in assay [6], -0.0721; in assay [7], -0.0709. Moreover, the composite z-score was -0.0926 in [8], 1.08 in [9] and -0.0878 in [10]. In assay [2], the z-score is -0.218.

Regarding `CCC[C@@H]1C[C@@]1(CCC)[C@@H](NC(=O)c1ccccc1)c1cccc(Cl)c1`, the composite z-score in assay [1] was 1.37; in assay [3], -0.278; in assay [4], 1.97; in [5], 1.43; in assay [6] it was 1.09; in assay [7], 1.35. The composite z-score in assay [8] was 0.311; in assay [9] it was 1.04; in assay [10], 1.74. Also, the z-score in [2] is -0.75.

Take `CN1C(=O)C2C=CC(C(O)C3CC=CCC3)N(N(c3ccccc3)c3ccccc3)C2C1=O` (stereo not given): the composite z-score is -1.02 in [1]; 0.411 in assay [3]; -0.549 in assay [4]; -0.75 in [5]; 0.027 in assay [6]; -0.0322 in assay [7]. Besides, the results for the composite z-score in assay [8], in [9] and in [10] were -0.0446, 0.533 and 0.141, respectively. This molecule showed a z-score in [2] of -0.155.

For the molecule `COC(=O)[C@@]1(Cc2ccc(OC)cc2)[C@H]2c3cc(C(=O)N4CCCC4)n(Cc4ccc(O)c(OC)c4)c3C[C@H]2CN1C(=O)c1ccccc1`, the composite z-score in [1] was 0.425; in assay [3], -0.114; in assay [4] it was 2.7; in assay [5], 0.957; in [6], 0.755; in assay [7] it was 1.04. Besides, the composite z-score in [8] came out at 2.35; in assay [9] it was 3.25; in [10], 1.25. In [2], this molecule returned a z-score of -1.78.

`C=C(COC)C(=O)CC[C@@H](OC(C)=O)c1ccc(CO)o1`: the composite z-score was -0.363 in [1]; 0.747 in assay [3]; -0.401 in assay [4]; -0.515 in assay [5]; -0.0572 in assay [6]; -0.123 in assay [7]. The composite z-score in assay [8] was 0.0139; in assay [9], 0.55; in assay [10] it was -0.0178. Moreover, in assay [2], the z-score is -0.0928.

For `C=CCOC(=O)[C@H]1[C@@H]2C(=O)O[C@@H](c3ccccc3)[C@@H](c3ccccc3)N2[C@@H](c2ccc(OCCOC(=O)[C@H]3C[C@H]4C(=O)N[C@@H](CCCC[N+](C)(C)C)C(=O)N4[C@H]3c3ccc(O)cc3)cc2)[C@]12C(=O)Nc1ccc(I)cc12`, the composite z-score in assay [1] is 0.756; in assay [3], 0.853; in [4] it was -0.421; in [5] it was -0.0782; in [6], 0.0549; in [7], 1.11. The composite z-score in assay [8] stood at 1.86; in [9] it was 0.218; in [10] it was 0.659. Also, the z-score in assay [2] is -0.537.

As for `CC(C)N1C(=O)C[C@@](C(=O)NCC(F)(F)F)(c2ccc([N+](=O)[O-])cc2)[C@H]1c1ccc(CO)cc1`, the composite z-score is 0.627 in assay [1]; -0.383 in assay [3]; -0.273 in assay [4]; -0.411 in assay [5]; -0.178 in assay [6]; -0.372 in assay [7]. Moreover, the composite z-score in [8] is -0.368; in assay [9], -0.0079; in [10], 0.259. Also, in assay [2], the z-score is -0.672.

Turning to `O=C1O[C@@H](c2ccccc2)[C@@H](c2ccccc2)N2[C@@H](c3ccccc3OCCO)[C@]3(C(=O)Nc4ccccc43)[C@@H](C(=O)Nc3nc4ccccc4s3)[C@H]12`, the composite z-score in assay [1] was 1.45; in assay [3], 0.108; in [4], 1.41; in [5], 0.494; in assay [6], -0.0621; in assay [7], 0.206. In addition, the composite z-score in assay [8] worked out at 1.96; in assay [9], 0.618; in assay [10], 1.56. In assay [2], this molecule showed a z-score of -3.25.

As for `C=CC[C@@]12N=C(c3ccc(OCCCO)cc3)O[C@@H]1c1ccccc1N(C)C2=O`, the composite z-score was 1.16 in assay [1]; 0.0838 in [3]; 0.422 in assay [4]; -0.206 in assay [5]; 0.14 in [6]; 0.547 in assay [7]. Also, the composite z-score was -0.621 in assay [8], -0.0062 in assay [9] and 1.21 in assay [10]. In assay [2], this molecule registered a z-score of -1.56.

`COC(=O)[C@@]1(Cc2ccccc2)N=C(c2ccc(OCCCO)cc2)O[C@H]1c1ccccc1`: the composite z-score was 0.968 in assay [1]; -1.06 in assay [3]; 0.288 in assay [4]; -0.0316 in [5]; -0.0647 in assay [6]; 0.261 in assay [7]. The composite z-score in [8] came out at 1.14; in [9], 2.32; in assay [10], 1.93. In assay [2], the z-score is -1.98.

Take `NC(=O)[C@@H]1[C@H]2C(=O)O[C@H](c3ccccc3)[C@H](c3ccccc3)N2[C@H](c2ccc(O)cc2)[C@@]12C(=O)Nc1ccccc12`: the composite z-score in [1] is 0.812; in [3], -2.27; in assay [4] it was -0.395; in [5] it was -0.127; in assay [6] it was -0.127; in assay [7], -0.0553. Also, the values for the composite z-score in [8], in assay [9] and in assay [10] were 0.264, -1.02 and -0.674, respectively. Besides, the z-score in [2] is -1.1.
